The entries come from a sample that favours hits as a whole.
Tgondii IFNg: inhibitors of Toxoplasma gondii growth with IFN-gamma; hit rate 3.8% among 69,000; Toxoplasma gondii growth in IFN-gamma-treated host cells; hits give low values; activity change, negative = inhibition, % (concentration not given with the values); AID 1259416; in the data active = activity change below about -70%, passing the limit was not always enough;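 also: host cells are HeLa cells infected with Toxoplasma gondii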
Numbers without * were called inactive; ! = a repeat was not active.

Results for COC1COC2(CCN(Cc3ccc4c(c3)OCO4)CC2)C1 (configuration not stated) ?
Tgondii IFNg: 24.7

How did CO[C@H]1CN(C)C(=O)c2cc(NC(=O)c3cnccn3)ccc2OC[C@@H](C)NC[C@@H]1C do in these assays?
Tgondii IFNg: -0.4

What do the screens show for `COc1cc(CN2[C@@H]3CNC[C@H]2C3c2ccc(-c3ccc(C)cc3)cc2)cc(OC)c1` (some centres not stated)?
Tgondii IFNg: 26.5

Results for COCCn1c(C(=O)C2CC2)cc2c1c1ccccc1n2C(C)C ?
Tgondii IFNg: -4.3

Results for CN(C)CCN(Cc1cccnc1)Cc1cncn1Cc1ccccc1 ?
Tgondii IFNg: 13.7

How did COCc1nc(NCc2ccccc2-n2cccn2)c2cnn(C)c2n1 do in these assays?
Tgondii IFNg: -6.0

How did CNC(=O)C1CCC2(CCN(c3ncccn3)CC2)CO1 (configuration not stated) do in these assays?
Tgondii IFNg: -33.5

What do the screens show for `COCCNC(=O)c1nc(-c2cccc(F)c2)n2c1CCCCC2`?
Tgondii IFNg: 94.2

Results for CN1CCOCC2(CCCN(Cc3ccn(C)n3)C2)C1 (configuration not stated) ?
Tgondii IFNg: 81.8

Results for Cc1c(C(=O)NCc2cnn(Cc3ccccc3)c2)cnc2ccnn12 ?
Tgondii IFNg: 2.4

What do the screens show for `OCCN1CCN(CCCN2c3ccccc3Sc3ccc(C(F)(F)F)cc32)CC1`?
Tgondii IFNg: -96.8*!

Results for COc1ccc(-c2nc(-c3ccncc3)[nH]c(=O)n2)cc1 ?
Tgondii IFNg: 44.4

Results for COc1ccccc1Oc1ccccc1C(=O)O ?
Tgondii IFNg: 0.3

Results for COCCc1ncc(CN2CCC(c3cc(Cc4cccc(OC)c4)cc(C)n3)CC2)cn1 ?
Tgondii IFNg: -29.7

Results for O=C1CSC(=O)N1 ?
Tgondii IFNg: 23.4

What do the screens show for `CCCCC(CC)CN=C(N)NC(N)=NCCCCCCN=C(N)NC(N)=NCC(CC)CCCC` (configuration not stated)?
Tgondii IFNg: -79.3*

Results for CC(C)n1nc(CNc2ncccn2)c2c1CN(C(=O)N(C)C)CC2 ?
Tgondii IFNg: -75.5*

How did Cc1cc(C(=O)N2CCc3ncnc(N4CCOCC4)c3CC2)c(C)o1 do in these assays?
Tgondii IFNg: 0.1

What do the screens show for `COc1ccccc1CNc1nc(-c2nnc(-c3ccccc3)o2)nc2ccccc12`?
Tgondii IFNg: -96.0*

Results for O=C(Nc1csc(Cc2c(Cl)cccc2Cl)n1)NN1CCOCC1 ?
Tgondii IFNg: -38.2

How did CCOCCCNC(=O)c1nc(Nc2ccc(C)cc2)c2ccccc2n1 do in these assays?
Tgondii IFNg: -54.7

What do the screens show for `CC(C)(COC(=O)Nc1ccc(Cl)cc1)n1cccc1`?
Tgondii IFNg: 10.0

Results for Cc1cc(NC(=O)CCCC(=O)O)no1 ?
Tgondii IFNg: -32.6

How did Cc1cc(C2CCCCC2)n(O)c(=O)c1 do in these assays?
Tgondii IFNg: -82.2*!

Results for CCOC(=O)c1cc(C2CC2)nc2c1c(=O)n(Cc1nc(-c3ccc(Cl)cc3)oc1C)c(=O)n2C ?
Tgondii IFNg: -58.9

Results for CC(=O)N1CCO[C@H]2CN(C(=O)COc3ccccc3)CC[C@@H]2C1 ?
Tgondii IFNg: -0.7

How did CO[C@@H]1CC[C@@H]2[C@H]1OCCN2C(=O)N(C)C do in these assays?
Tgondii IFNg: 50.6

What do the screens show for `CCCNC(=O)N(C)C[C@@H]1Oc2cc(C#C[C@@H](C)O)ccc2S(=O)(=O)N([C@@H](C)CO)C[C@@H]1C`?
Tgondii IFNg: -54.9

What do the screens show for `CNCC[C@@H](Oc1ccccc1C)c1ccccc1`?
Tgondii IFNg: 15.8

How did CCn1ncc(-c2cc(C(=O)NCC(C)(C)c3ccccc3F)on2)c1C do in these assays?
Tgondii IFNg: 32.2

What do the screens show for `O=C(c1ccc(-c2ccccc2)[nH]1)N1CCCC(CO)(CCc2ccccc2)C1` (configuration not stated)?
Tgondii IFNg: -21.8

Results for Cc1nc(-c2cn(C(C)C)c3ncccc23)sc1C(=O)N1CCCC(C)C1 (configuration not stated) ?
Tgondii IFNg: -117.0*

What do the screens show for `O=C(NCCc1csc(-c2ccccc2)n1)C1CCN(S(=O)(=O)c2ccccc2)CC1`?
Tgondii IFNg: 6.1

How did O=C(CC1COCCN1)NCCc1cnn(-c2ccccc2)c1 (configuration not stated) do in these assays?
Tgondii IFNg: 5.6

How did CCCC(=O)N1CCc2c([nH]c3ccccc23)C1c1ccc(SC)cc1 (configuration not stated) do in these assays?
Tgondii IFNg: -24.4

What do the screens show for `Cc1nc(CCNC(C)Cn2cncn2)sc1C` (configuration not stated)?
Tgondii IFNg: -2.4

Results for Cc1ccc(C2(O)CCN(C(=O)c3n[nH]c4c3CCC4)CC2)nc1 ?
Tgondii IFNg: 8.3

How did C/C(=C\c1ccco1)CN1CCCC1c1ccccn1 (configuration not stated) do in these assays?
Tgondii IFNg: 24.0

How did O=C(c1ccco1)N1CCc2ccc(=O)n(CC3CC3)c2CC1 do in these assays?
Tgondii IFNg: -19.5

Results for CC(=O)N1C2CN(Cc3ccc(C)o3)CC2C[C@@H]1C(=O)NCC1CC1 (some centres not stated) ?
Tgondii IFNg: -22.0

How did Cn1c(C#N)ccc1-c1ccc2c(c1)C(C)(C)OC(=S)N2 do in these assays?
Tgondii IFNg: -82.8*

How did COc1ccc(-c2nc(NCC3CCN(Cc4cccc(C)c4)CC3)c3ccccc3n2)cc1 do in these assays?
Tgondii IFNg: -36.0

How did Brc1cccc(Nc2ncnc3cc4nc[nH]c4cc23)c1 do in these assays?
Tgondii IFNg: -20.4

Results for CN(C)/N=N/c1nc[nH]c1C(N)=O ?
Tgondii IFNg: -83.2*

Results for O=C(C[C@H]1CC[C@H]2[C@@H](COC[C@@H](O)CN2Cc2ccc(F)cc2)O1)NCCc1ccccc1 ?
Tgondii IFNg: -39.0

Results for CN1C(Cn2cccn2)CC2CN(Cc3cccc(C#N)c3)CCC21 (configuration not stated) ?
Tgondii IFNg: -4.8

Results for c1ccc(CNc2ncnc3ccccc23)cc1 ?
Tgondii IFNg: -15.2

What do the screens show for `CCOc1cc(-n2cnnn2)c(OCC)cc1NC(=O)c1cc2ccccc2oc1=O`?
Tgondii IFNg: 19.7

How did Cn1cc(-c2nc3c(c(NC4CC4)n2)CN(S(=O)(=O)c2cccc(F)c2)CC3)cn1 do in these assays?
Tgondii IFNg: -73.9*

Results for COc1ccc(S(=O)(=O)Nc2ccc3c(c2)C(=O)N([C@H](C)CO)C[C@H](C)[C@@H](CN(C)Cc2ccc(C(F)(F)F)cc2)OCCCC[C@@H](C)O3)cc1 ?
Tgondii IFNg: -90.9*

Results for COc1ccc2c3c(n(C)c2c1)[C@@H](CO)N(C(=O)CN(C)C)CC31CN(Cc2nccs2)C1 ?
Tgondii IFNg: -108.6*

Assay outcomes deposited in PubChem BioAssay by Broad Institute.
